Source: PubChem BioAssay (National Center for Advancing Translational Sciences (NCATS))
Hits are enriched below; roughly 8.5% of the tested compounds scored in any of these assays.
KDM4E inh: inhibitors of human JMJD2E histone demethylase; B2RXH2; JMJD2E catalytic domain, FDH-coupled NADH fluorescence (FDH is formaldehyde dehydrogenase); Potency, µM (series often up to 57.1 µM), without a hit: at the top dose activity change, negative = inhibition, usual class: inhibitors; actives 1.6% (n = 230,000); active = well fitted inhibition curve with a large enough effect, not every such curve was filed as active; inconclusive = small, poorly fitted or top-dose-only effect, or another doubt; inactive = no such curve, though single readings can be large or run the other way;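 also: potency is read from the fitted curve at half-maximal effect; 0% = wells with enzyme and -100% = buffer wells without enzyme; nearly all actives have a fitted effect of over 50% in size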
Target sequence (B2RXH2 1-337 limits assumed): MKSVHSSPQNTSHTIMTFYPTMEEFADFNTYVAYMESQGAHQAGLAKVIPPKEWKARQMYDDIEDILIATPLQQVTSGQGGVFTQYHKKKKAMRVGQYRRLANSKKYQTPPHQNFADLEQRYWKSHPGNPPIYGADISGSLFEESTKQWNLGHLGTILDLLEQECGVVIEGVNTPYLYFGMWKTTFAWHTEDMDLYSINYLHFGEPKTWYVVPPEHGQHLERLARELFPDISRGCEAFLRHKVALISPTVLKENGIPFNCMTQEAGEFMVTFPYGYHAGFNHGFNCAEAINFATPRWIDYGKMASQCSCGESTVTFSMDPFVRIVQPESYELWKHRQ
GoLoco inh red: blocks human Gai1 binding to RGS12 GoLoco peptide, red readout; Gai1:RGS12 GoLoco peptide FP, rhodamine, 10 min; actives 0.44% (n = 230,000); P63096; Potency, µM (titrated, usually from 61.6 µM), without a hit: top-dose activity, negative = inhibition, most hits filed as inhibitors; active = well fitted inhibition curve with a large enough effect, not every such curve was filed as active; inactive = no such curve, though single readings can be large or run the other way; also: potency is read from the fitted curve at half-maximal effect; nearly all actives have a fitted effect of over 30% in size
FBPA coupling cs: inhibits coupling enzyme system, counter-screen for aldolase hits; coupling enzyme system counterscreen, AmpLite Red fluorescence; activity change, negative = inhibition, % at 58.2 µM, hits read low; actives 0.67% (n = 290,000); AID 2472; in the data active = activity change below about -30%
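Counterscreen of the coupled detection system alone, without aldolase: glyceraldehyde-3-phosphate coupling enzymes plus AmpLite Red readout. Compounds at 57.5 uM final, 10 min RT preincubation, 20 min RT reaction, fluorescence 525/598 nm.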
Sfp inh: Sfp phosphopantetheinyl transferase inhibition. Biochemical Sfp PPTase activity, qHTS. actives 3.5% (n = 310,000). Potency, µM, without a hit: largest response in the series, negative = inhibition, usual class: inhibitors. Q9F4F7;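 also: the enzyme is Sfp with the accession as filed and its product quenches rhodamine fluorescence; potency is read from the fitted curve at half-maximal effect; 0% = enzyme reaction without inhibitor and -100% = no enzyme wells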
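Sfp 15 nM + cpd, 15 min RT; start w/ rhodamine-CoA 5 uM, BHQ-2-YbbR 12.5 uM (final); 50 mM Hepes pH 7.6, 10 mM MgCl2, 0.01% NP-40, 0.01% BSA; read 525/598 nm at 0 and 30 min.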
ALDH1A1 block: inhibitors of human aldehyde dehydrogenase 1A1 | Potency, µM (titrated, usually from 75.3 µM), inactives show top-dose activity, negative = inhibition, hits mostly inhibitors | AID 1030 | Purified ALDH1A1, NADH fluorescence, propionaldehyde substrate | P00352 | actives 7.3% (n = 220,000); active = well fitted inhibition curve with a large enough effect, not every such curve was filed as active; inconclusive = small, poorly fitted or top-dose-only effect, or another doubt; inactive = no such curve, though single readings can be large or run the other way;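 also: potency is read from the fitted curve at half-maximal effect; plate controls were no enzyme wells and a reference inhibitor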
NPSR antagonist: neuropeptide S receptor (human) antagonism, cAMP. actives 1% (n = 220,000). Potency, µM (highest dose often 38.3 µM), without a hit: at the highest dose activity change, negative = inhibition, most hits filed as inhibitors. CHO-NPSR cells, cAMP TR-FRET, antagonist mode. Q6W5P4; also: potency is read from the fitted curve at half-maximal effect; nearly all actives have a fitted effect of over 50% in size
Target sequence (Q6W5P4 whole entry, looked up): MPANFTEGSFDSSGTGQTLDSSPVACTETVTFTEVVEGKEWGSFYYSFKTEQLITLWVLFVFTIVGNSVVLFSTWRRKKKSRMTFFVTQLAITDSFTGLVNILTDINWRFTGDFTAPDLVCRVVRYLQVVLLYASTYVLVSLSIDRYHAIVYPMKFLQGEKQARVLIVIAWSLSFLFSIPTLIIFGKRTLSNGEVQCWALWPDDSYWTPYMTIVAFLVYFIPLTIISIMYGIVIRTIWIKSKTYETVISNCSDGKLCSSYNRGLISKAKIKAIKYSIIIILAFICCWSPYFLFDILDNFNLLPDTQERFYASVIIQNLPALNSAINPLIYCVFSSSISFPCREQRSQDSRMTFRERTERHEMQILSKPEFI
Active calls of the source: *; ? = inconclusive; · = no result given; ! = a repeat was not active; [ ] = another dose, or the depositor's remark. Unless noted, calls follow the shape of the dose curve; as a rule, active = well fitted curve in the direction sought with a large enough effect; inconclusive = small, poorly fitted or top-dose-only effect, or another doubt; inactive = no such curve, though single readings can be large; an effect the other way counts as inactive or inconclusive. Unless noted, % is scaled to controls: 0 for no effect and ±100 for the full control effect.

SMILES	KDM4E inh	GoLoco inh red	FBPA coupling cs	Sfp inh	ALDH1A1 block	NPSR antagonist
CC(C)C(NC(=O)c1ccccc1)c1nnc(SCC(=O)NC2CCCC2)n1C (stereo unspecified)	·	·	-0.1	15.8%	·	·
O=C(CSc1nnc(-c2ccc(Br)o2)n1Cc1ccccc1)c1ccccc1F	4.6%	-0.9%	5.6	35.5µM*	?	-22.2%[46.1 µM]
c1ccc(COc2cccc(CNCc3cccnc3)c2)cc1	-11.1%	13.4%	1.1	-7.3%	8.7%	7.3%
COc1ccc(C(C(=O)Nc2ccc(C(C)C)cc2)N(Cc2ccco2)C(=O)CC2NC(=O)NC2=O)cc1 (stereo unspecified)	-4.1%	-3.5%	-4.6	-17.4%	25.1µM*	-28.3%
Cc1ccc(C(=O)N/C(=C\c2ccc(-c3ccccc3[N+](=O)[O-])o2)C(=O)NCCCN(C)C)cc1	·	·	-24.4	-11.0%	·	·
CC(=O)Nc1ccc(NC(=O)CSc2nnc(NC(=O)c3ccc(Br)o3)s2)cc1	·	·	·	4.4%	·	·
CC1=CC(C)(C)Nc2ccc(OS(=O)(=O)c3ccc(C)cc3)cc21	0.7%	-3.0%	-8.6	-5.6%	1.12µM*	?
COc1ccc2c(Cl)c(C(=O)N/N=C3\CCCC(=O)C3)sc2c1	17.8µM*	238.6%	-0.3	1.1%	4.47µM*	-2.5%
Cc1ccc(-c2n[nH]c(=S)c3ccccc23)cc1	-4.0%	1.6%	0.6	-5.4%	0.355µM*	-30.1%
CCCCCCn1c(=O)[nH]c2nc3cc(N)ccc3nc2c1=O	-2.6%	·	-39.6*	?	-15.0%	-14.2%[46.1 µM]
Cc1ccc(N2CCN(Cc3ccccc3)CC2=O)c(C)c1	·	·	-9.6	?	·	·
Cn1c(SCc2ccccc2)nnc1C1CCCNC1 (stereo unspecified)	3.2%	-0.4%	1.9	17.0%	4.6%	-1.6%[46.1 µM]
CC1(CC(=O)N/N=C/c2cc(Br)c(O)cc2O)OCCO1	25.1µM*	2.0%	0.4	19.0%	-0.8%	-9.3%[46.1 µM]
COc1ccc(NC(=S)Nc2cccc([N+](=O)[O-])c2)cc1	-3.5%	-0.6%	2.0	-29.5%	-2.8%	-8.9%[46.1 µM]
C[C@@H](C(=O)NCc1ccccn1)[C@H]1C[C@]1(C)[C@H](NC(=O)OCc1ccccc1)c1ccccc1	-0.9%	-7.6%	0.5	?	31.6µM*!	-29.1%
CN1[C@@H]2CC[C@H]1CC(OC(c1ccccc1)c1ccccc1)C2 (stereo partly specified)	·	0.4%[14.2 µM]	2.8	-16.2%	6.7%[13.5 µM]	·
COc1ccc(C(=O)/C=C2\NCC3c4ccccc4CCN3C2=O)cc1 (stereo unspecified)	?	-9.2%	-0.7	?	7.94µM*	-7.6%[46.1 µM]
CCCC[C@@H]1C[C@H]1C(NC(=O)Cc1ccccc1)c1ccc(-c2ccccc2)cc1 (stereo partly specified)	2.3%	9.4%	1.0	18.1%	0.8%	·
O=C1C[C@H](c2ccc3ccccc3c2)N1S(=O)(=O)c1ccccc1[N+](=O)[O-]	·	·	6.9	-8.7%	·	·
COc1ccc(-c2nc3cnc(N4CCOCC4)nc3n(-c3ccccc3)c2=O)cc1	·	30.4%	-0.6	26.6%	13.1%	·
COC(=O)c1cn[nH]c1NC(=S)Nc1ccccc1C	3.9%	8.4%	1.8	-7.9%	?	-7.0%[46.1 µM]
COc1ccc(S(=O)(=O)N2CCN(CC(=O)c3ccc(O)c(O)c3)CC2)cc1	·	·	·	44.7µM*	·	·
CCN1CCN(C(=O)CCc2nnc(CCCCc3ccccc3)o2)[C@@H](C)C1=O	-0.2%	8.4%	2.6	8.3%	8.91µM*	-14.8%
CNc1nc(N)c(C(=O)Nc2cc(C)on2)s1	-6.2%	0.1%	2.6	50.1µM*	-1.5%	-6.7%
COc1cc(CNCCSc2nnnn2C)cc(Br)c1OCc1ccc(F)cc1	-0.8%	-6.6%	-6.1	14.1µM*	-7.5%	?
SMILES	KDM4E inh	GoLoco inh red	FBPA coupling cs	Sfp inh	ALDH1A1 block	NPSR antagonist
O=C(Cn1ncc(Cl)c(Cl)c1=O)N1CCc2ccccc21	-3.2%	25.9%	0.0	-6.1%	10µM*	-22.6%
COc1ccc(Oc2ncc3nc(C)c(=O)n(C[C@H]4CCCO4)c3n2)cc1	·	1.3%	0.5	4.4%	?	·
COc1cccc(-c2nnc3n2N=C(c2ccc(OC)cc2OC)CS3)c1	·	·	2.2	44.7µM*	·	·
COc1cccc(C(=O)N(C)CC2CCN(CCc3cccc(C(F)(F)F)c3)CC2)c1	·	·	0.9	-1.2%	·	·
Cc1nc2ccccn2c1C(=O)N=Nc1c(O)n(CCC(C)C)c2ccccc12	14.9%	1.5%	-3.0	22.0%	?	?
COc1cccc(Cn2c(=O)c(-c3ccc(Cl)cc3)nc3cnc(N4CCNCC4)nc32)c1	·	-0.9%	-2.1	39.8µM*	?	·
CC(NS(=O)(=O)c1ccccc1)C(=O)NCc1ccco1 (stereo unspecified)	-4.9%	-5.5%	1.2	?	23.8µM*	-8.8%[46.1 µM]
COc1ccc(NC(=S)N(CCc2c(C)[nH]c3ccccc23)Cc2cccnc2)cc1	11.3%	-2.2%	0.8	1.6%	-5.2%	-8.0%
Cc1nc(SCC(=O)NCc2ccco2)c2c3c(sc2n1)CCCC3	0.9%	7.3%	5.3	?	10µM*	-23.0%[46.1 µM]
CC1(C)Cc2c(sc(NC(=O)C3CC(Cl)=CCC3C(=O)O)c2C#N)CO1 (stereo unspecified)	6.8%	19.0%	14.4	11.5%	?	7.4%
CCCn1c(=N)n(CC(O)c2ccco2)c2ccccc21 (stereo unspecified)	-1.1%	3.6%	-3.8	8.1%	4.9%	0.2%[46.1 µM]
Cc1ncoc1C(=O)N1CCCC(C(=O)c2ccc(-c3ccccc3)c(F)c2)C1 (stereo unspecified)	-13.9%	6.9%	-0.3	-4.4%	?	-15.9%
CC1(C)CC(=O)C(C=NCCN2CCN(C(=O)C34CC5CC(CC(C5)C3)C4)CC2)=C(O)C1	-10.3%	-3.5%	-4.1	-18.8%	7.94µM*	-9.6%[46.1 µM]
COc1ccc(OC)c(CNC(=O)C2CCN(S(=O)(=O)N3CCCC3)CC2)c1	-3.9%	6.2%	-0.6	15.5%	?	5.8%[46.1 µM]
COc1ccc(CCN(C)CCCOc2ccc(S(=O)(=O)c3[nH]c4ccccc4c3C(C)C)cc2)cc1OC	25.1µM*	0.4%	0.6	39.8µM*	-15.3%	·
O=C(CCl)N(C/C=C/c1ccccc1)c1ccc2c(c1)OCCO2	-13.1%	12.9%	-16.6	-12.0%	0.794µM*	-41.0%
CCCCCC1(C)NC(=S)N(c2ccccc2)N1 (stereo unspecified)	?	0.1%	0.5	39.8µM*	?	-9.1%
Cc1nn(-c2ccc3ccccc3c2)c(=O)c2ccccc12	-10.7%	12.4%	0.6	-16.3%	20µM*	41.1%
CCn1c(/N=C/c2ccccc2NS(=O)(=O)c2ccc(C)cc2)nc2ccccc21	10.1%	-3.5%	-6.9	11.4%	9.8%	?
CC(=O)Nc1ccc(SCC(CC(C)C)N2CCN(C)CCC2=O)cc1 (stereo unspecified)	·	·	5.0	18.6%	·	·
CCC(C)NC(=O)CCn1c(=O)c2cccn2c2ccc(F)cc21 (stereo unspecified)	·	·	5.6	6.0%	·	·
C=CCOn1c(=O)c(-c2cc3ccccc3o2)[n+]([O-])c2ccccc21	-1.7%	·	0.0	5.0%	8.1%	-18.3%[46.1 µM]
